The list is not random: actives were taken first. Their share in the collection is about 1.5%.
RAD54 inh: inhibitors of human RAD54 branch migration | Q92698 | RAD54 Holliday junction branch migration, FAM/BHQ fluorescence | inhibition, % at 10.4 µM | 0.14% of 360,000 active | AID 602329;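 active = mean normalized replicate activity at least 40 and at least half of replicates scoring 40 or more; inconclusive = only one of the two criteria met; inactive = mean below 40 and under half of replicates reaching 40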;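 also: 0% = median of neutral control wells and 100% = median of positive control wells; inhibitors cause a drop in the FAM fluorescence signal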
RAD52 inh: blocks human RAD52 DNA annealing; P43351; recombinant RAD52 DNA annealing, FRET fluorescence; inhibition, % at 18.7 µM; 0.46% of 360,000 active;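 active = every replicate showing at least 50% inhibition; inconclusive = mean inhibition at least 50% but not in every replicate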
NRP1-CendR mod: NRP-1/CendR interaction modulation; O14786; FAM-RPARPAR peptide binding to NRP-1, fluorescence polarization; inhibition, % at 25 µM; 0.85% of 360,000 active;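 active = inhibition or corrected inhibition above about 18%, plus a signal ratio from 0.5 to 1.5, limit read from the data, passing the limit was not always enough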
Target sequence (O14786 whole entry, looked up): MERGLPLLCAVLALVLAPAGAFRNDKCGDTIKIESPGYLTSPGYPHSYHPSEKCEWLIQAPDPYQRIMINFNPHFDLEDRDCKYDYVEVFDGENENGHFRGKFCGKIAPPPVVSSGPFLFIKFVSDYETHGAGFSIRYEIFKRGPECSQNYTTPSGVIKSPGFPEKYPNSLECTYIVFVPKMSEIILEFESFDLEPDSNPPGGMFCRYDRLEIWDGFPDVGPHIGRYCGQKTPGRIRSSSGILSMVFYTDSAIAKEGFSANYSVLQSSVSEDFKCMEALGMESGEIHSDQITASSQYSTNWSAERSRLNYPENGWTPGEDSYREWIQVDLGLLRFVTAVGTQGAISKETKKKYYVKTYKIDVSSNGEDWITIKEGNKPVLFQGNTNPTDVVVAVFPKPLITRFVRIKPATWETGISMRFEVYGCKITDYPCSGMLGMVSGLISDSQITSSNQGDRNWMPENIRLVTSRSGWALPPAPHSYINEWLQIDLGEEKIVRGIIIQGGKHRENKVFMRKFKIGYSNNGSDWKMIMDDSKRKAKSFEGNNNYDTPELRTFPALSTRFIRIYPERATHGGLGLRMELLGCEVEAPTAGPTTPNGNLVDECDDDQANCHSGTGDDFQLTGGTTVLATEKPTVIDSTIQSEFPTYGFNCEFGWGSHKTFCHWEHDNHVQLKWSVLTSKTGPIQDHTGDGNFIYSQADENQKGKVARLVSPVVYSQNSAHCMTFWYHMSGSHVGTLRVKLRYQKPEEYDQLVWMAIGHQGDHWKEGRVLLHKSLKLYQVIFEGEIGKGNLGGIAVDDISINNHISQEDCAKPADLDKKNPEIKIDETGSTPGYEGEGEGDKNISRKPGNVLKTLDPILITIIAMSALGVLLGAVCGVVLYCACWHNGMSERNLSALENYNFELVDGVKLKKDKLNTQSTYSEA
DNA FID counter: counter-screen for HCV NS3 helicase inhibitors: DNA intercalator displacement. DNA fluorescent intercalator displacement, fluorescence. 0.17% of 290,000 active. inhibition, % at 7.9 µM. AID 1845; in the data active = inhibition above about 37%;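 also: 0% = vehicle and 100% = reference compound; higher means more ethidium bromide displaced from hairpin DNA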
miR122 inh: miR-122 inhibition in Huh7 cells | 0.3% of 340,000 active | activation (reporter increase), % at 12.5 µM | Huh7 miR-122 Renilla luciferase sensor, 48 h; neutral wells = 0, positive control = 100;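 active = mean replicate activation score at least 90 and every replicate individually at or above 90; inconclusive = only one of the two criteria met; inactive = neither criterion met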;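 also: higher luciferase means less miR-122 activity so hits act as miR-122 inhibitors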
N-glyco inh: N-linked glycosylation inhibition | AID 588692 | 0.23% of 360,000 active | D54 ERlucT glycosylation luciferase reporter, 24 h; percent of 100 nM tunicamycin response | reporter increase, % at 12.5 µM;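 active = mean luciferase reporter signal, scaled so untreated is 0 and the glycosylation-blocking control 100, at or above a set limit in every replicate; inconclusive = mean reaches the limit but not every replicate does; inactive = mean below the limit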;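 also: luciferase carries N-glycosylation sites so blocking glycosylation raises the light; 0% = median of neutral control wells and 100% = median of 100 nM tunicamycin wells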
An asterisk follows results filed as active; u = inconclusive; x = not tested or not shown; ! = a repeat was not active; [ ] = remark or other dose.

SMILES | RAD54 inh | RAD52 inh | NRP1-CendR mod | DNA FID counter | miR122 inh | N-glyco inh
Cc1ccc(-c2nnn(CC(=O)N(CC(=O)NC3CCCCC3)c3ccc(F)c(Cl)c3)n2)o1 | 2 | -20 | 29* | -2 | x | 4
C[C@H](NC(=O)C[C@@H]1CC[C@@H](NC(=O)Nc2ccc3c(c2)OCO3)[C@@H](CO)O1)c1ccccc1 | 4 | -8 | x | x | -4[16.7 µM] | x
O=C(Cc1ccccn1)N[C@H]1C=C[C@H](CC(=O)N2CCCCC2)O[C@H]1CO | -6 | 1 | x | x | x | x
C[C@H](CO)N1C[C@H](C)[C@H](CN(C)Cc2ccc(Cl)c(Cl)c2)Oc2ccc(NC(=O)CCCCCC(=O)Nc3ccccc3N)cc2CC1=O | -1 | -16 | x | x | 14[16.7 µM] | x
N=c1n(CCN2CCCC2)c2ccccc2n1CC(O)c1ccc(Cl)c(Cl)c1 (configuration not stated) | 8 | 26 | -2 | 48* | -2 | -6
COc1ccc(CN(C)C[C@@H]2Oc3ccc(NC(=O)NC4CCCCC4)cc3C(=O)N([C@@H](C)CO)C[C@H]2C)cc1 | 63* | 6 | x | x | -6[16.7 µM] | x
CCOC(=O)c1c(N)n(C2CC(C)(C)NC(C)(C)C2)c2nc3ccccc3nc12 | 83* | x | 4 | 21 | -2 | 10
CCOC(=O)C1=CCN(S(=O)(=O)c2ccccc2Br)C1c1ccccc1 (configuration not stated) | -5 | -14 | 25* | x | 1 | -1
C/C=C/c1cnc2c(c1)C(=O)N([C@H](C)CO)C[C@@H](C)[C@@H](CN(C)S(=O)(=O)c1ccccc1)O2 | -5 | -6 | x | x | -6[16.7 µM] | x
COc1ccc(C#Cc2ccc([C@@H]3[C@H](CO)N4CCCCN(C(=O)Nc5cccc(F)c5)C[C@@H]34)cc2)cc1 | 33 | -21 | x | x | -27[16.7 µM] | x
CC(C)CCNC(=O)CCCOc1cc(=O)n(C)c2ccccc12 | 3 | -16 | -37 | -27 | 10 | 31*
CCc1ccc(NC(=S)N2CCN(C)CC2)cc1 | 13 | -20 | 21* | -5 | -7 | -1
COc1cc(C(=O)NCc2ccc(C)cc2)ccc1OCc1c(C)noc1C | x | x | 17 | -24 | 2 | 2
Cc1ccc(S(=O)(=O)Nc2ccc3c(c2)C(=O)N([C@@H](C)CO)C[C@@H](C)[C@H](CN(C)C(=O)C2CCCCC2)OCCCC[C@@H](C)O3)cc1 | 2 | 20 | x | x | -6[16.7 µM] | x
Cc1ccccc1-c1nn(-c2ccc(F)cc2F)cc1CNCCN(C)C | -20 | 44 | -9 | 22 | x | -3
CCOC(=O)C(=CNc1ccc(O)c(C(=O)OC)c1)C(=O)OCC | 1 | -17 | 25* | x | -7 | 1
Cc1ccc(-n2c(C)cc(C(=O)Cn3nc(C(=O)O)c4ccccc4c3=O)c2C)cc1 | x | -5 | -14 | -17 | -3 | -4
CCS(=O)(=O)c1nc(S(=O)(=O)c2ccc(Cl)cc2)c(N2CCOCC2)s1 | 8 | -1 | 35* | -25 | 0 | -4
CCCN(CCC)S(=O)(=O)c1ccc(C(=O)Nc2nnc(-c3cc(OC)cc(OC)c3)o2)cc1 | -2 | x | 25* | -5 | 0 | 0
CCCCOc1ccc(CSC(CC(=O)O)C(=O)O)cc1 (configuration not stated) | -11 | x | 14 | -2 | 0 | 2
CCN(CC)c1ccc(/C=C2\C(=O)N(c3nnc(C)c(=O)[nH]3)N=C2C)cc1 | 7 | -61 | -53 | -10 | -1 | 43*
C[C@@H]1CCCCO[C@@H](CN(C)CC2CC2)[C@H](C)CN([C@H](C)CO)C(=O)c2cc(NC(=O)Cc3ccccc3)ccc2O1 | x | 30 | x | x | x | x
NCCc1cnc[nH]1 | 0 | 4 | 19*! | 2 | 3 | 0
Cc1ccc(NC(=S)N2CCN(Cc3ccccc3)CC2)cc1 | x | -15 | 26* | -14 | x | 0
COc1cccc(NC(=O)N[C@H]2C=C[C@@H](CC(=O)NCc3ccccn3)O[C@H]2CO)c1 | -5 | -9 | x | x | x | x
SMILES | RAD54 inh | RAD52 inh | NRP1-CendR mod | DNA FID counter | miR122 inh | N-glyco inh
CC(C)(C)OC(=O)[C@H](CCCCN)NC(=O)c1nc[nH]c1C(=O)N[C@@H](CCCCN)C(=O)OC(C)(C)C | -8 | 3 | 21* | x | 2 | 4
COc1ccc(OC)c(S(=O)(=O)Nc2ccc(C(C)=O)cc2)c1 | -4 | x | 8 | -2 | 100* | 2
C[C@@H]1CN([C@H](C)CO)C(=O)CCCn2cc(nn2)CO[C@@H]1CN(C)C(=O)Nc1ccc(N2CCN(C)CC2)cc1 | 2 | 3 | x | x | -3[16.7 µM] | x
CCOc1ccc2c(c1)OC1(CCC(C)C1)CC2=O (configuration not stated) | -6 | -2 | 28* | x | -6 | -4
CCn1c(=O)c2cc(C(=O)NCCOC)sc2c2ccccc21 | 0 | -12 | 7 | -27 | -3 | 13
CS(=O)(=O)Cc1cc(Sc2ccccc2)nc(-c2ccncc2)n1 | 6 | -12 | 23* | -19 | -2 | 3
Oc1ccccc1C=NC(c1ccccc1)C(O)c1ccccc1 (configuration not stated) | 0 | x | -5 | 6 | -3 | -1
COc1ccc(/C=C2\SC(=S)N(CCC(=O)NC3CCCC3)C2=O)cc1OC | 1 | -17 | 22* | -12 | x | 19
Cc1c(NC(=O)c2c(O)c3ccccc3n(C)c2=O)c(=O)n(-c2ccccc2)n1C | x | -16 | 32* | -2 | x | 2
NC1=CC(=O)c2cccc3cccc1c23 | x | x | x | 6 | x | x
CC(C)(C)n1cnc2cc(NC(=O)c3cccs3)ccc21 | -6 | -23 | 2 | 0 | 12 | -5
COc1cc([N+](=O)[O-])ccc1NC(=O)CCCOc1cccc(C)c1 | -18 | x | 20* | 2 | 0 | 1
CO[C@H]1CN(C)C(=O)c2cc(NC(=O)Nc3cccc(F)c3)ccc2OC[C@@H](C)N(C(C)=O)C[C@H]1C | 2 | -5 | x | x | 11[16.7 µM] | x
O=C(C[C@H]1C[C@H]2c3cc(NC(=O)Cc4ccncc4)ccc3O[C@H]2[C@@H](CO)O1)NCc1ccccc1 | 11 | -18 | x | x | 1[16.7 µM] | x
CCO[C@@H]1OC(C(=O)NCc2ccccc2)=C[C@H](c2ccc(Br)cc2)[C@H]1CCCO | -15 | 15 | 24* | -30 | 2 | -5
CCCNC(=O)c1ccc2c(=O)c(O)c(C)[nH]c2c1 | -4 | 4 | 21* | x | -2 | 0
COc1ccc(C)cc1S(=O)(=O)N1CCC(C(=O)NCCC2=CCCCC2)CC1 | -14 | x | 0 | -34 | 9 | -4
CCCCCC(O)CCCC(=O)O (configuration not stated) | 3 | -5 | 1 | x | -1 | 1
COc1cccc(C(=O)Nc2cc([N+](=O)[O-])ccc2N2CCN(C)CC2)c1 | 6 | -12 | -6 | 18 | 292* | -2
CCC(COC)NCc1cn(-c2ccc(F)cc2F)nc1-c1ccccc1C (configuration not stated) | 0 | -7 | 26* | 19 | -3 | 1

Bioassay records as filed in PubChem BioAssay.
